# Measured values published in PMC5913336, “True equilibrium measurement of transcription factor-DNA binding affinities using automated polarization microscopy”.
# Biological target: Tll (Drosophila melanogaster, UniProt P18102 21-118)
# Experiment: FP; 33 mM phosphate pH 7.0, 90 mM NaCl, 0.01% Tween 20, 0.1 mM DTT, 0.5% agarose; room temperature
# Conditions: tags: N-GST (pGEX-6P-1, kept); dsDNA, one strand shown
# Tll, sequence (P18102 21-118): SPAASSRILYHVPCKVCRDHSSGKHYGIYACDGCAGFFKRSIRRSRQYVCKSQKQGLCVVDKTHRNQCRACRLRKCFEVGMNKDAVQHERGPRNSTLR
Sequence,binding signal,Kd
AAAAAGTCAAAG,2.05 Kd / Kd of best base at the position,–
AAAAAGTCAACT,2.61 Kd / Kd of best base at the position,–
AAAAAGTCAAAA,1.57 Kd / Kd of best base at the position,–
AAAAAGTCACAT,1.72 Kd / Kd of best base at the position,–
AACAAGTCAAAT,3.38 Kd / Kd of best base at the position,–
GAAAAGTCAAAT,1.71 Kd / Kd of best base at the position,–
AAAAAGTAAAAT,18.6 Kd / Kd of best base at the position,–
AAAAAGTCAAAC,1.05 Kd / Kd of best base at the position,–
AAAAAGTGAAAT,71.7 Kd / Kd of best base at the position,–
AAAAAGTCAAAT,–,~4.1 nM
AAAAAGTCAAGT,3.05 Kd / Kd of best base at the position,–
AAAAAATCAAAT,10.1 Kd / Kd of best base at the position,–
AAAAAGTTAAAT,2.32 Kd / Kd of best base at the position,–
ATAAAGTCAAAT,2.33 Kd / Kd of best base at the position,–
AAAAAGCCAAAT,7.08 Kd / Kd of best base at the position,–
TAAAAGTCAAAT,2.03 Kd / Kd of best base at the position,–
AAAAAGGCAAAT,7.78 Kd / Kd of best base at the position,–
CAAAAGTCAAAT,2.71 Kd / Kd of best base at the position,–
AAAGAGTCAAAT,3.96 Kd / Kd of best base at the position,–

Sequence,binding signal,Kd
AAACAGTCAAAT,11.1 Kd / Kd of best base at the position,–
AAAAAGTCTAAT,13.1 Kd / Kd of best base at the position,–
AAAAGGTCAAAT,6.02 Kd / Kd of best base at the position,–
AAAAATTCAAAT,71.4 Kd / Kd of best base at the position,–
AAAAAGTCAATT,1.96 Kd / Kd of best base at the position,–
AAAAAGTCAGAT,4.13 Kd / Kd of best base at the position,–
AAGAAGTCAAAT,1.73 Kd / Kd of best base at the position,–
AGAAAGTCAAAT,2.99 Kd / Kd of best base at the position,–
ACAAAGTCAAAT,3.41 Kd / Kd of best base at the position,–
AATAAGTCAAAT,2.37 Kd / Kd of best base at the position,–
AAATAGTCAAAT,12.4 Kd / Kd of best base at the position,–
AAAATGTCAAAT,15 Kd / Kd of best base at the position,–
AAAAAGTCATAT,3.23 Kd / Kd of best base at the position,–
AAAAACTCAAAT,57.7 Kd / Kd of best base at the position,–
AAAAAGTCGAAT,5.21 Kd / Kd of best base at the position,–
AAAACGTCAAAT,8.65 Kd / Kd of best base at the position,–
AAAAAGACAAAT,36.4 Kd / Kd of best base at the position,–
AAAAAGTCCAAT,14.4 Kd / Kd of best base at the position,–
